Source: PubChem BioAssay (NCATS)
Records with an inconclusive call do not appear. Active and inactive are the calls of the source. The call rests on the fitted dose curve; in most records, active means well fitted curve in the direction sought with a large enough effect; inconclusive means small, poorly fitted or top-dose-only effect, or another doubt; inactive means no such curve, though single readings can be large; an effect the other way counts as inactive or inconclusive.

Columns and labels:
[1] = Quantitative High-Throughput drug screen in 47 multiple myeloma cell lines against the NCATS MIPE library collection: JIM3_ECACC cell viability assay (AID 1918963; further: nearly all actives have a fitted effect of over 35% in size)
Procedure, shortened: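 Primary qHTS used for cherry-picking: cells at 500/well, library compounds for 48 h (37C, 5% CO2), luminescent ATP assay.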

[2] = Quantitative High-Throughput drug screen in 47 multiple myeloma cell lines against the NCATS MIPE library collection: JIM1_ECACC cell viability assay (AID 1918964)
Procedure, shortened: (§1)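 Luminescent ATP measurement with CellTiter-Glo gives viability, scaled between DMSO-only wells (100%) and media-only wells (0%). Cells, 500 per well, faced library compounds for 48 hours at 37C.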

[3] = Quantitative High-Throughput drug screen in 47 multiple myeloma cell lines against the NCATS MIPE library collection: INA6_PLB cell viability assay (AID 1918965; further: nearly all actives have a fitted effect of over 55% in size)
Procedure, shortened: (§2)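 We plated 500 myeloma cells per well, pinned in MIPE 4.0 compounds, and incubated for 48 hours at 37C. ATP was then quantified with CellTiter-Glo, with DMSO and media-only wells defining 100% and 0%.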

[4] = Quantitative High-Throughput drug screen in 47 multiple myeloma cell lines against the NCATS MIPE library collection: JJN3_DSMZ cell viability assay (AID 1918966; further: nearly all actives have a fitted effect of over 50% in size)
Procedure, shortened: as §1

[5] = Quantitative High-Throughput drug screen in 47 multiple myeloma cell lines against the NCATS MIPE library collection: H1112_PLB cell viability assay (AID 1918967; further: nearly all actives have a fitted effect of over 30% in size)
Procedure, shortened: as §1

[6] = Quantitative High-Throughput drug screen in 47 multiple myeloma cell lines against the NCATS MIPE library collection: Karpas25_ECACC cell viability assay (AID 1918968; further: nearly all actives have a fitted effect of over 35% in size)
Procedure, shortened: as §1

[7] = Quantitative High-Throughput drug screen in 47 multiple myeloma cell lines against the NCATS MIPE library collection: KMS27_JCRB cell viability assay (AID 1918970); further: nearly all actives have a fitted effect of over 30% in size
Procedure, shortened: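 Each line is seeded at 500 cells per well and treated with library compounds for 48 hours under 37 °C, 5% CO2. CellTiter-Glo is then added for 5 min at room temperature before median relative luminescence is recorded.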

[8] = Quantitative High-Throughput drug screen in 47 multiple myeloma cell lines against the NCATS MIPE library collection: KMS12BM_JCRB cell viability assay (AID 1918971); further: nearly all actives have a fitted effect of over 35% in size
Procedure, shortened: (§3)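 qHTS of the MIPE 4.0 collection: 500 myeloma cells/well, 48 h drug exposure at 37C in 5% CO2, then CellTiter-Glo for 5 min at room temperature before luminescence reading.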

[9] = Quantitative High-Throughput drug screen in 47 multiple myeloma cell lines against the NCATS MIPE library collection: KMS12PE_JCRB cell viability assay (AID 1918972); further: nearly all actives have a fitted effect of over 30% in size
Procedure, shortened: as §2

[10] = Quantitative High-Throughput drug screen in 47 multiple myeloma cell lines against the NCATS MIPE library collection: KMS20_JCRB cell viability assay (AID 1918973); further: nearly all actives have a fitted effect of over 45% in size
Procedure, shortened: as §1

[11] = Quantitative High-Throughput drug screen in 47 multiple myeloma cell lines against the NCATS MIPE library collection: KMS26_JCRB cell viability assay (AID 1918975); further: nearly all actives have a fitted effect of over 45% in size
Procedure, shortened: as §3

[12] = Quantitative High-Throughput drug screen in 47 multiple myeloma cell lines against the NCATS MIPE library collection: MMM1_PLB cell viability assay (AID 1918976); further: nearly all actives have a fitted effect of over 35% in size
Procedure, shortened: (§4)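 Plated at 500 cells per well, myeloma lines received MIPE 4.0 compounds by pin tool. Following 48 h culture at 37 °C, CellTiter-Glo luminescence gave viability relative to DMSO and media-only controls.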

[13] = Quantitative High-Throughput drug screen in 47 multiple myeloma cell lines against the NCATS MIPE library collection: MOLP8_DSMZ cell viability assay (AID 1918977); further: nearly all actives have a fitted effect of over 45% in size
Procedure, shortened: as §4

[14] = Quantitative High-Throughput drug screen in 47 multiple myeloma cell lines against the NCATS MIPE library collection: NCIH929_DSMZ cell viability assay (AID 1918978); further: nearly all actives have a fitted effect of over 35% in size
Procedure, shortened: as §4

[15] = Quantitative High-Throughput drug screen in 47 multiple myeloma cell lines against the NCATS MIPE library collection: OCIMY1_PLB cell viability assay (AID 1918979); further: nearly all actives have a fitted effect of over 35% in size
Procedure, shortened: as §4

[16] = Quantitative High-Throughput drug screen in 47 multiple myeloma cell lines against the NCATS MIPE library collection: MM1S_ATCC cell viability assay (AID 1918980); further: nearly all actives have a fitted effect of over 45% in size
Procedure, shortened: as §4

[17] = Quantitative High-Throughput drug screen in 47 multiple myeloma cell lines against the NCATS MIPE library collection: MM1R_ATCC cell viability assay (AID 1918981); further: nearly all actives have a fitted effect of over 35% in size
Procedure, shortened: as §4

[18] = Quantitative High-Throughput drug screen in 47 multiple myeloma cell lines against the NCATS MIPE library collection: KMS28PE_JCRB cell viability assay (AID 1918983); further: nearly all actives have a fitted effect of over 35% in size
Procedure, shortened: as §4

[19] = Quantitative High-Throughput drug screen in 47 multiple myeloma cell lines against the NCATS MIPE library collection: KMS21BM_JCRB cell viability assay (AID 1918974); details: ATP luminescence, 48 h; viability: at 45.8 µM (top of the series) unless noted
Procedure, shortened: as §1

[20] = Quantitative High-Throughput drug screen in 47 multiple myeloma cell lines against the NCATS MIPE library collection: LP1_DSMZ cell viability assay (AID 1918982); further: nearly all actives have a fitted effect of over 35% in size
Procedure, shortened: as §4

Measured: Potency
Potency means the concentration at half of the fitted maximal effect.

COc1cc2ncnc(Nc3ccc(F)c(Cl)c3)c2cc1NC(=O)C=CCN1CCCCC1
active: [1] 6.62 µM | [2] 10.5 µM | [3] 3.72 µM | [4] 20.9 µM | [5] 8.33 µM | [6] 2.96 µM | [7] 4.18 µM | [8] 18.7 µM | [9] 1.87 µM | [10] 2.96 µM | [11] 18.7 µM | [12] 18.7 µM | [13] 18.7 µM | [14] 4.69 µM | [15] 26.4 µM | [16] 13.2 µM | [17] 16.6 µM | [18] 23.5 µM

CN1CC[C@@H](c2c(O)cc(O)c3c(=O)cc(-c4ccccc4Cl)oc23)[C@@H](O)C1
active: [1] 0.0833 µM | [2] 0.0235 µM | [3] 0.0418 µM | [4] 0.0743 µM | [5] 0.132 µM | [6] 0.0833 µM | [7] 0.0935 µM | [8] 0.132 µM | [9] 0.132 µM | [10] 0.0833 µM | [19] 0.0296 µM | [11] 0.105 µM | [12] 0.187 µM | [13] 0.0526 µM | [14] 0.0743 µM | [15] 0.187 µM | [16] 0.0935 µM | [17] 0.105 µM | [20] 0.0662 µM | [18] 0.132 µM

CCN(CC)CCCCNc1ncc2cc(-c3cc(OC)cc(OC)c3)c(NC(=O)NC(C)(C)C)nc2n1
inactive: [15]
active: [1] 23.5 µM | [2] 20.9 µM | [3] 16.6 µM | [4] 20.9 µM | [5] 23.5 µM | [6] 10.5 µM | [7] 16.6 µM | [8] 18.7 µM | [9] 16.6 µM | [10] 7.43 µM | [14] 11.8 µM | [16] 20.9 µM | [17] 23.5 µM | [20] 16.6 µM | [18] 6.62 µM

CC(C)c1cnn2c(NCc3ccccc3)cc(N[C@@H](CO)[C@H](O)CO)nc12
active: [1] 0.235 µM | [2] 0.132 µM | [3] 0.166 µM | [4] 0.132 µM | [5] 0.296 µM | [6] 0.235 µM | [7] 0.209 µM | [8] 0.332 µM | [9] 0.372 µM | [10] 0.235 µM | [11] 0.296 µM | [12] 0.332 µM | [13] 0.166 µM | [14] 0.166 µM | [16] 0.235 µM | [17] 0.235 µM | [20] 0.264 µM

CC1(O)CC(c2nc(-c3ccc4ccc(-c5ccccc5)nc4c3)c3c(N)nccn23)C1 (stereo unspecified)
active: [1] 0.148 µM | [2] 0.0105 µM | [3] 6.62 µM | [4] 6.62 µM | [5] 23.5 µM | [6] 0.372 µM | [7] 2.35 µM | [8] 16.6 µM | [9] 2.35 µM | [10] 1.18 µM | [12] 0.209 µM | [14] 0.187 µM | [16] 0.132 µM | [17] 0.187 µM | [20] 0.235 µM | [18] 0.264 µM

CCCNC(=O)Nc1ccc(Oc2ncnc3cc(OC)c(OC)cc23)cc1Cl
active: [8] 18.7 µM | [12] 1.66 µM | [16] 20.9 µM
not listed: [10] | [11] | [19]
inactive: all other assays above

CCCCOc1c(C(=O)c2c(F)cc(C)cc2F)cnc2n[nH]cc12
active: [1] 8.33 µM | [2] 2.96 µM | [3] 4.18 µM | [4] 2.35 µM | [5] 4.69 µM | [6] 4.69 µM | [7] 3.72 µM | [8] 5.26 µM | [10] 4.18 µM | [11] 3.72 µM | [12] 5.26 µM | [13] 2.96 µM | [14] 1.32 µM | [16] 2.09 µM | [17] 3.72 µM | [20] 3.32 µM | [18] 5.9 µM

CC(C)c1ccccc1Cc1cc(C(=O)Nc2ccc(S(=O)(=O)c3ccccc3C(C)(C)C)cc2)c(O)c(O)c1O
inactive: [2] | [7] | [9]
active: [1] 4.18 µM | [3] 5.26 µM | [4] 14.8 µM | [5] 6.62 µM | [6] 3.72 µM | [8] 3.72 µM | [10] 9.35 µM | [12] 18.7 µM | [13] 13.2 µM | [14] 7.43 µM | [15] 23.5 µM | [16] 11.8 µM | [17] 10.5 µM | [18] 16.6 µM

COCCOc1ccc2c(c1)ncn2-c1ccc2cccc(N3CCC(N)CC3)c2n1
active: [1] 10.5 µM | [2] 5.9 µM | [3] 0.0469 µM | [4] 4.18 µM | [5] 6.62 µM | [6] 0.0662 µM | [7] 1.66 µM | [8] 9.35 µM | [9] 0.0372 µM | [10] 0.0743 µM | [11] 13.2 µM | [12] 23.5 µM | [14] 1.66 µM | [15] 2.64 µM | [16] 3.72 µM | [17] 1.66 µM | [20] 2.09 µM | [18] 13.2 µM
